Assay results from ChEMBL document CHEMBL3988442, “University of Dundee, Small-Polar-MMV Screening Library” (2021).
Screen size: about 85,000 compounds; about 440 (0.52%) showed an effect of 50% or more. The full list was thinned out, with strong results kept by preference.

Assay: In vitro enzyme assay to detect hydrolysis of chlorophenol red-beta-D-[…] directly proportional to the number of Toxoplasma stably expressing beta-galactosidase
Assay type: functional, organism-based, Toxoplasma gondii
Design: scale not given: in the data most compounds retested in dose-response had high values

| Structure (SMILES) | Percent Effect (50 µM) | Percent Effect (10 µM) |
| --- | --- | --- |
| COCCC1CN(C(=O)c2ccc(C)c(F)c2)CCO1 (centres undefined) | -2.005% |  |
| Cc1cccc(-n2nnnc2C(C)(C)N2CCCC2)c1 | -9.882% |  |
| COCC1CCN(C(=O)CCC2CCNCC2)CC1 | -0.227% |  |
| CSCC(=O)N1CCN(Cc2nccn2C)CC1 | 0.586% |  |
| COC(=O)C1CCN(C(=O)C2CCCO2)CC1 (centres undefined) | -8.272% |  |
| Cc1cc(Br)cc(C(=O)NC2(C(N)=O)CC2)c1 | 10.26% |  |
| CC(C)C(CC(=O)NCC(N)=O)c1ccccc1 (centres undefined) | 0.4392% |  |
| Cn1nccc1CCC(=O)NCC[C@@H]1CCCN1 | 2.008% |  |
| Cc1nn(C)c(C)c1CNC(=O)c1cc(NC(=O)C2CC2)n(C)n1 |  | 56.77% |
| COC1CCN(CC(=O)Nc2ccc(C(N)=O)cc2)C1 (centres undefined) | -13.26% |  |
| COc1ccc(F)c(CN(CCCn2ccnc2)Cc2ccc(C)s2)c1.O=C(O)CC(O)(CC(=O)O)C(=O)O |  | 53.53% |
| CN(C)CCNCCC(Cc1ccccc1)C1CCOC(C)(C)C1.O=C(O)C(=O)O (centres undefined) |  | 9.919% |
| Cc1ccccc1OCCC(=O)OC(C)C(=O)Nc1sccc1C(N)=O (centres undefined) |  | -4.306% |
| Cc1ccc(O)c(CN(CCCn2ccnc2)Cc2ccc(C)s2)c1.O=C(O)CC(O)(CC(=O)O)C(=O)O |  | 4.169% |
| CCn1cc(S(=O)(=O)N2CCNCC2)c(C)n1 | -15.85% |  |
| O=C(CN1CCCCC1)N1CCCCC1 | 1.789% |  |
| CC(C)[C@H](N)C(=O)N1CCC(C2CCOCC2)CC1 | 8.319% |  |
| NC(c1ccccc1)C1(CO)CCC1 (centres undefined) | 8.034% |  |
| CC(C(=O)N1CCOCC1)N1CCC(CO)CC1 (centres undefined) | -3.94% |  |
| CCN(CC)c1nc2nc[nH]c(=O)c2s1 | -4.057% |  |
| N#Cc1ccc(N2CCOC2=O)nc1 | 0.2325% |  |
| O=C(Cn1cc(Br)cn1)N1N=CCC1(O)C(F)(F)F (centres undefined) | -25.92% |  |
| Cc1ccc(CN2CCC(N)C2=O)cc1 (centres undefined) | 0.3266% |  |

| Structure (SMILES) | Percent Effect (50 µM) | Percent Effect (10 µM) |
| --- | --- | --- |
| NCc1cccc(C(F)(F)F)n1 | 30.32% |  |
| CCc1nc(C2CCCN2CC(=O)Nc2nncs2)no1 (centres undefined) |  | 2.118% |
| CN(C)C(=O)C1OCCc2ccccc21 (centres undefined) | -9.561% |  |
| Cc1cc2[nH]c(=O)c(=O)[nH]c2cc1S(=O)(=O)NC1CCCCC1 |  | 9.258% |
| CCn1nc(C)c2nc(C(C)C)nc(NCCCO)c21 |  | 1.913% |
| CCn1nc(C)c2ncnc(N3CCCC(C)C3)c21 (centres undefined) |  | 16.85% |
| CCNS(=O)(=O)c1csc(C(=O)Nc2cc(C)on2)c1 | 60.53% |  |
| CC(C)C(=O)N1CCN(c2ncnc3cc4c(cc23)OCCO4)CC1 |  | 49.63% |
| CNc1cccnc1N(C)C | 57.74% |  |
| NC(=O)C1CCN(CC(=O)Nc2ccc(F)cc2)CC1 | -2.359% |  |
| CN1CCC(NC(=O)c2ccc3ncccc3c2)C1=O (centres undefined) | 1.515% |  |
| COCCNc1nnc(-c2cnc(C)cn2)s1 |  | -7.364% |
| CC1(C)CC(n2cccn2)C(C)(C)O1 (centres undefined) | 95.21% |  |
| O=C(NCCOCCO)c1cn2ccsc2n1 | 19.68% |  |
| Cn1nc(C(=O)NC2CCCC2)cc1NC(=O)C1CC1 |  | -6.404% |
| Fc1ccc(CN2CCn3cc(Cn4cccn4)nc3C2)cc1.O=C(O)C(F)(F)F |  | 6.807% |
| COc1ccc(NS(=O)(=O)c2cnc(NC(C)=O)s2)cc1 |  | 74.55% |
| Cc1cccnc1[C@]1(O)CC[C@H]2CN(Cc3cccc(Cl)c3Cl)C[C@H]21.O=C(O)CC(O)(CC(=O)O)C(=O)O |  | 10.13% |
| OCCOc1ccc(NCc2cccnc2)cn1 |  | 0.5408% |
| O=C(CCOc1cccc(F)c1)N1CCCC(n2cncn2)C1 (centres undefined) |  | -5.343% |
| c1ccc(N2CCCC2)nc1 | -4.186% |  |
| Cc1cc(C(=O)NCCc2noc(C3CC3)n2)nn1C | 97.7% |  |
| NC(=O)C1CCCN1C(=O)C1CCNCC1 (centres undefined) | -2.32% |  |

| Structure (SMILES) | Percent Effect (50 µM) | Percent Effect (10 µM) |
| --- | --- | --- |
| CC(=O)c1ccc2c(c1)CCC(=O)N2C | 4.842% |  |
| CC(C)C(N)C1(CO)CCC1 (centres undefined) | -14.82% |  |
| CCCOc1ccc(Cl)cc1NC(=O)NCCC(=O)N(C)C |  | 15.25% |
| CNC1CCN(c2cc(OC)cc(OC)c2)C1 (centres undefined) | -16.53% |  |
| CC(=O)Nc1ncc(S(=O)(=O)Nc2ccc(F)cc2F)s1 |  | -1.674% |
| CC(CO)CNC(=O)c1cnc(OC(C)C)c(Cl)c1 (centres undefined) | 9.037% |  |
| CCN1CCC(CNC(=O)c2nc(C)c[nH]2)CC1 | -1.833% |  |
| N#CCCCn1ccccc1=O | -0.4771% |  |
| CN(CC(N)=O)Cc1cccc(C#N)c1 | -4.421% |  |
| Cc1cnc(N)nc1NCC(O)CN1CCCCC1 (centres undefined) | 10.92% |  |
| CC(C)(NC(=O)c1ccc(-c2ccc(F)cc2)s1)C(N)=O |  | 16.31% |
| c1cc(-c2nn3c(CN4CCOCC4)nnc3s2)ccn1 |  | 60.13% |
| CCn1ccnc1C1CCN(CC(=O)N(C)C)CC1 | 16.85% |  |
| CCn1cc(N2Cc3nc(N)ncc3C2=O)cn1 |  | 10.4% |
| CCc1nsc(N2CC(CO)C2)n1 | 7.559% |  |
| CCCc1cc(C(=O)N2CCOC(C(F)(F)F)C2)no1 (centres undefined) | -10.86% |  |
| NCC(=O)c1ccncc1 | -6.113% |  |
| Cn1cncc1C(N)CO (centres undefined) | -9.765% |  |
| CN(C)S(=O)(=O)c1ccc(-c2nc(C#N)c(NC3CCCCC3)o2)o1 |  | 3.806% |
| COCCNc1nnc(-c2ccc(C)nc2)s1 |  | 91.21% |
| CC(c1ccccc1)n1c(SCC(=O)O)nnc1-c1ccccc1Cl (centres undefined) |  | -2.501% |
| c1nc(CCNc2nc(C3CC3)nc3c2CCNCC3)c[nH]1 |  | 13.19% |
| O=S(=O)(NC1CCCC1)C1CCOCC1 | 42.45% |  |

| Structure (SMILES) | Percent Effect (50 µM) | Percent Effect (10 µM) |
| --- | --- | --- |
| C1CC(OC2CCOC2)CCN1 (centres undefined) | 3.071% |  |
| COc1ccc(C2NC(=O)c3cccnc3N2)cc1F (centres undefined) | 6.983% |  |
| COc1ccc(CCNC(=O)NCCCC(N)=O)cc1 | 98.98% |  |
| CSCc1nnc(SCC(=O)NC2(C#N)CCCC2)o1 | 9.959% |  |
| CCOc1ccc(CN2C(=O)CC(C)(C)C2=O)nc1 |  | 15.64% |
| Cn1cc([C@@H]2OCCC[C@H]2CN)cn1 | 1.285% |  |
| Cc1noc(CCCNC(=O)c2ccon2)n1 | 62.73% |  |
| O=C(Nc1ccccn1)N1CCCN(C2CC2)CC1 | 3.024% |  |
| Cc1c(S(=O)(=O)NC2CC2)cc2c(C)cc(=O)n3c2c1CCC3 |  | 69.29% |
| COc1ccc(NCC(=O)N2CCNC(=O)C2)c(C)c1 | 52.04% |  |
| OC1(C2CCCCC2)CCNCC1 | 0.8115% |  |
| COCc1ccccc1C(=O)N1CCCC(O)C1 (centres undefined) | 58.79% |  |
| Cc1ccc(C)c(-c2[nH]c3ccccc3c2C(=O)O)c1 |  | 7.079% |
| NCCN1CCC(C(N)=O)CC1 | 44.2% |  |
| Cn1cc(NC(=O)CSc2nccn2C)cn1 | 23.13% |  |
| CC(C(=O)Nc1sccc1C(N)=O)N(C)CCOc1ccccc1 (centres undefined) |  | 66.89% |
| COc1ccc(C(C)N(C)Cc2c(C3CC3)[nH]c3ncccc23)cc1.Cl (centres undefined) |  | 65.16% |
| COc1ccccc1CC1CCCN(C(=O)c2nccnc2N)C1 (centres undefined) |  | -6.18% |
| COc1cccc(-c2cccc(N3CCC(N[C@@H]4CCOC4)CC3)c2)c1 |  | 25.91% |
| CCc1c(C)nc(-n2nc(C3CC3)cc2NC(C)=O)[nH]c1=O |  | -1.935% |
| Cc1ccc(C(=O)NC2CCN(C(C)C)CC2)o1 | -16.97% |  |
| N#CCCNC(=O)CN1CCCC1 | 96.45% |  |
| CNS(=O)(=O)c1c[nH]cn1 | -8.669% |  |

| Structure (SMILES) | Percent Effect (50 µM) | Percent Effect (10 µM) |
| --- | --- | --- |
| CCn1nc(C)c(NC(=O)c2cc(NC(=O)C(C)C)n(C)n2)c1C |  | 1.116% |
| COc1c(CNC2(c3noc(C)n3)CCC2)c(C)nn1C.Cl |  | 55.08% |
| CCCn1ccnc1CNC(=O)CCC(=O)N(C)C | -10.54% |  |
| COCCn1cnnc1CNc1cc(C)nc2c(C)c(C)nn12 |  | -11.49% |
| NCCNc1ccc2ccccc2n1 | -5.159% |  |
| COc1cc2cc(C(=O)O)n(C)c2c(OC)c1OC |  | -3.347% |
| CC(=O)N1CCN(C(=O)CCC(C)C)CC1 | -13.31% |  |
| CNc1ncc2c(n1)CN(c1cccc(OC)c1)C2=O |  | 69.02% |
| CC(=O)Nc1ncc(S(=O)(=O)Nc2cccc(F)c2)s1 |  | 67.14% |
| Nc1ncccc1C(=O)NCc1cccc(Cl)c1 |  | 10.41% |
| O=C(c1ccc2c(c1)OCO2)N1CCCC(n2cccn2)C1 (centres undefined) |  | 8.443% |
| CC(C)N(C)CC(=O)NCCn1cccc1 | 7.108% |  |
| CN(Cc1cccc(C#N)c1)Cc1ccnc(N)c1 | 100.1% |  |
| O=C(Cc1ccccc1)NCc1ccncc1 | 2.374% |  |
| NCCCn1nc2ccccn2c1=O | 7.053% |  |
| C[C@@H]1CN(C2CCN(c3ccccc3F)CC2)C[C@]1(C)O |  | 12.36% |
| CC(C)(C)c1cn2c(n1)C(CNCc1cnn3ccccc13)CCC2 (centres undefined) |  | 84.08% |
| CCN1CCCC1CNC(=O)c1cccc(OC)c1 (centres undefined) | 4.98% |  |
| Cc1c(C(=O)NC(C)C)nnn1Cc1ccccc1 | 17.24% |  |
| Cn1cc(-c2cnc(N3CCCC3)nc2)cc1C(=O)O |  | -6.676% |
| CCN1C[C@H](NC(=O)c2cccn2C(C)C)[C@@H](OC)C1 | -5.083% |  |
| CCC(C)NCCOC (centres undefined) | -11.32% |  |
